PubChem BioAssay (NCATS)
Records with an inconclusive call do not appear. Active and inactive are the calls of the source. Calls follow the shape of the dose curve; as a rule, active = well fitted curve in the direction sought with a large enough effect; inconclusive = small, poorly fitted or top-dose-only effect, or another doubt; inactive = no such curve, though single readings can be large; an effect the other way counts as inactive or inconclusive.

Experiments:
[1] = MultiTox-Fluor Cytotoxicity Assay - LYMP1-001 - Dead Cells (AID 946)
In short: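 Cytotoxicity as increased dead-cell protease fluorescence (bis-AAF-R110, 485/520 nm), read 60 min after MultiTox-Fluor reagent. Human lymphoblastoid line exposed 16 h; Hill-fitted AC50, with DMSO as 0% and 15 uM tetraoctylammonium bromide as 100%.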

[2] = MultiTox-Fluor Cytotoxicity Assay - LYMP1-001 - Live Cells (AID 947)
[3] = MultiTox-Fluor Cytotoxicity Assay - LYMP1-002 - Live Cells (AID 955);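 also: cells exposed to compound for 16 hours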
In short: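 After 16 h compound exposure at 37 C, live LYMP1-002 lymphoblastoid cells (2500/well) were quantified by cleavage of cell-permeant GF-AFC substrate, read at 405/510 nm after 60 min. Concentration-response fitted with Hill equation for AC50.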

[4] = MultiTox-Fluor Cytotoxicity Assay - LYMP1-003 - Live Cells (AID 962);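 also: cells exposed to compound for 16 hours at 37 °C; cytotoxic hits lower the live-cell protease signal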
In short: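 Live-cell protease activity (GF-AFC substrate, 405/510 nm, 60 min at room temperature) after 16 h, 37 C compound exposure of human lymphoblastoid LYMP1-003 cells; concentration-response fitted to the Hill equation for AC50.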

[5] = Cell Viability - LYMP1-003 - Assay at 24 hr (AID 963)
In short: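 Concentration-response qHTS: ATP loss measured by CellTiter-Glo luminescence after 24 h compound exposure at 37 C. Cells were LYMP1-003 human lymphoblastoid, 2500 per well. AC50 derived via standard Hill equation modeling.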

[6] = Cell Viability - LYMP2-003 (AID 965);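 also: cells exposed to compounds for 24 h before reading; nearly all actives have a fitted effect of over 50% in size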
In short: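 CellTiter-Glo luminescence quantified ATP loss after 24 h compound treatment of LYMP2-003 lymphoblastoid cells at 37 C. Titration series were fitted with the standard Hill equation to give AC50.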

[7] = Cell Viability - LYMP2-004 (AID 966); also: nearly all actives have a fitted effect of over 65% in size
In short: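 AC50 values come from Hill modelling of concentration-dependent loss of intracellular ATP, measured by CellTiter-Glo luminescence. Human LYMP2-004 lymphoblastoid cells (2500/well) were exposed to compound for 24 h at 37 C.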

[8] = Cell Viability - LYMP2-005 (AID 967); also: series mostly up to about 92 µM
In short: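 LYMP2-005 human lymphoblastoid cells (2500/well) were treated with compounds for 24 h at 37 C. Intracellular ATP was then measured by CellTiter-Glo luminescence after 30 min at room temperature. AC50 values came from Hill-equation fits of qHTS concentration-response data.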

[9] = Cell Viability - LYMP2-009 (AID 968); also: series mostly up to about 92 µM; nearly all actives have a fitted effect of over 55% in size
[10] = Cell Viability - LYMP2-011 (AID 969); also: nearly all actives have a fitted effect of over 60% in size
In short: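 Cytotoxicity qHTS with ATP content as read-out: lymphoblastoid cells (2500/well) exposed to compound for 24 h at 37 C, then luciferase luminescence measured. Concentration-response data fitted with the standard Hill equation to give AC50.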

[11] = Cell Viability - LYMP2-013 (AID 970); also: series mostly up to about 92 µM; nearly all actives have a fitted effect of over 55% in size
In short: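 qHTS cytotoxicity: ATP-dependent luminescence (CellTiter-Glo, 30 min room temperature) read after 24 h compound exposure at 37 C of 2500 LYMP2-013 lymphoblastoid cells per well. Concentration-response fitted with Hill equation to give AC50.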

[12] = Cell Viability - LYMP2-015 (AID 971); also: nearly all actives have a fitted effect of over 55% in size
In short: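 Cytotoxicity readout: decrease in intracellular ATP (CellTiter-Glo luminescence) in 2500 LYMP2-015 lymphoblastoid cells/well after 24 h compound exposure at 37 C. Concentration-response data fitted with the standard Hill equation to give AC50.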

[13] = Cell Viability - LYMP2-017 (AID 972); also: series mostly up to about 92 µM; nearly all actives have a fitted effect of over 55% in size
In short: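 CellTiter-Glo luminescence (cellular ATP, 30 min RT) measured cytotoxicity after 24 hr compound treatment at 37 C. Cells were a human lymphoblastoid line, LYMP2-017, plated at 2500/well and incubated 5 hr first; concentration-response fitted with Hill equation for AC50.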

[14] = Cell Viability - LYMP2-019 (AID 973); also: nearly all actives have a fitted effect of over 55% in size
In short: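 AC50 values come from Hill-equation fits of luminescent intracellular ATP (CellTiter-Glo, 30 min, room temperature) following 24 h compound exposure at 37 C. Cells: LYMP2-019 lymphoblastoid line, 2500 per well, in complete culture medium.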

[15] = Cell Viability - LYMP2-021 (AID 974); also: nearly all actives have a fitted effect of over 55% in size
In short: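 AC50 values come from Hill-equation fits to CellTiter-Glo luminescence (ATP content), read after 24 hour compound exposure at 37 C of 2500 LYMP2-021 lymphoblastoid cells/well; tetraoctylammonium bromide as positive control.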

[16] = Cell Viability - LYMP2-023 (AID 975)
In short: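 Intracellular ATP, read by CellTiter-Glo luminescence, reports viability after 24 hr compound exposure at 37 C. 2500 lymphoblastoid cells/well (LYMP2-023) seeded 5 hr beforehand; Hill fits give AC50; positive control tetraoctylammonium bromide.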

[17] = Cell Viability - LYMP2-025 (AID 976); also: series mostly up to about 92 µM
In short: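 Cytotoxicity read as loss of intracellular ATP (luciferase luminescence) after 24 h compound treatment at 37 C. Uses LYMP2-025 lymphoblastoid cells in 1536-well format; Hill-equation modelling gives AC50; tetraoctylammonium bromide as positive control.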

[18] = Cell Viability - LYMP2-002 (AID 977); also: series mostly up to about 92 µM
In short: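 In this qHTS viability screen, 2500 human lymphoblastoid cells per well receive compound for 24 hr at 37 C, and luciferase-based ATP luminescence gives the viability signal. Tetraoctylammonium bromide serves as positive control.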

[19] = Cell Viability - LYMP2-006 (AID 978); also: series mostly up to about 92 µM; nearly all actives have a fitted effect of over 60% in size
In short: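 Potency values are Hill-fit AC50s for decreases in intracellular ATP (CellTiter-Glo luminescence). LYMP2-006 lymphoblastoid cells, 2500 per well, were exposed to compound in complete culture medium for 24 hr at 37 C.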

[20] = Cell Viability - LYMP2-008 (AID 980); also: nearly all actives have a fitted effect of over 60% in size
In short: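 Cytotoxicity determined from ATP-dependent luciferase luminescence (CellTiter-Glo) following 24 h compound exposure of human lymphoblastoid LYMP2-008 cells at 37 C. Concentration-response data fitted to the Hill equation to give AC50.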

Measured: Potency

CC(C)COC(=O)c1ccccc1C(=O)OCC(C)C
inactive: all assays above

Oc1ccccc1Cl
inactive: all assays above

c1ccc2c(c1)-c1cccc3cccc-2c13
inactive: all assays above

c1ccc(Nc2ccc3ccccc3c2)cc1
inactive: all assays above

CC(=O)/C=C/c1ccccc1
inactive: all assays above

COC1=CC(=O)OC(CCc2ccc3c(c2)OCO3)C1 (stereo not given)
inactive: all assays above

CCOC(=O)c1ccccc1N
inactive: all assays above
